Data as given in PubChem BioAssay AID628 (Vanderbilt High Throughput Screening Facility, 2007).
Hit rate of the full screen: of about 64,000 compounds, about 2,200 (3.4%) were called active.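 How the source made its calls: active means calcium fluorescence response, raw or row-and-column corrected B-score, differing from the plate sample mean either way at a set confidence level, mostly lower; inactive means the rest.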 For the sample, actives were picked, then their nearest neighbours and some compounds at random.

biological target: Muscarinic acetylcholine receptor M1 (Rattus norvegicus) (UniProt P08482); assay: blocks the rat M1 muscarinic receptor response to acetylcholine (AID 628); conditions: CHO-M1 cells, Fluo-4 calcium, ACh EC80 antagonist mode; at 10 µM; stronger effect = lower value
Sequence (P08482 whole entry, looked up): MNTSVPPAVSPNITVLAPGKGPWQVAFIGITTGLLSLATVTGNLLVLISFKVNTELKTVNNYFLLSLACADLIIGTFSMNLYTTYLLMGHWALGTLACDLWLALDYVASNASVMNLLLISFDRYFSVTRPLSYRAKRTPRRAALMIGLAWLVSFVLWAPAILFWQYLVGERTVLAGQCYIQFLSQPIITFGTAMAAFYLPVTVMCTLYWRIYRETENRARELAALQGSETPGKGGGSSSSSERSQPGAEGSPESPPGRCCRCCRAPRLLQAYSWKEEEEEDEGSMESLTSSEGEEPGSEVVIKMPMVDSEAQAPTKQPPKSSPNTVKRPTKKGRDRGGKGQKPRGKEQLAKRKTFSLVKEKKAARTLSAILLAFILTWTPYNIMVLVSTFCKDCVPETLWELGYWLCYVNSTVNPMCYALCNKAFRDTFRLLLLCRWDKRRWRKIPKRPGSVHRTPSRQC

SMILES	B-score
O=S(=O)(Nc1ccc2nc(-c3ccco3)[nH]c2c1)c1ccccc1	-0.153 (inactive)
CCOC(=O)N1CCC(NC(=O)COc2cc(=O)n(C)c3ccccc23)CC1	0.854 (inactive)
COC(=O)C(NC(C)=O)(Nc1nc2c(s1)CCCC2)C(F)(F)F (stereo unspecified)	0.181 (inactive)
COc1cccc(-c2cc3nc4c(c(N5CCC6(CC5)OCCO6)n3n2)CCCC4)c1	-0.0679 (inactive)
Cc1ncc(CC(=O)n2cc(C(=O)c3cc(Cl)ccc3O)cn2)s1	-0.173 (inactive)
CCOc1ccc(-c2nnn(CC(=O)N3CCN(c4ccc(OC)cc4)CC3)n2)cc1OCC	0.00223 (inactive)
O=C(Nc1cccc(C(=O)N2CCCC2)c1)c1ccccc1	0.0406 (inactive)
CC1CCc2c(sc3c2C2=NS(=O)(=O)CCN2C=N3)C1 (stereo unspecified)	-0.133 (inactive)
CCS(=O)(=O)N1CCC(C(=O)N2CCN(c3ccccc3)CC2)CC1	-0.14 (inactive)
CN(CC(=O)NC1CCCCC1)S(=O)(=O)c1cccc2cccnc12	-0.865 (inactive)
Cc1ccc(-c2noc(CCC(N)=O)n2)cc1	0.182 (inactive)
O=C(NCC(F)(F)F)Nc1nnc(C(F)(F)F)s1	-1.96 (active)
CCOc1cccc(C(=O)Nc2cccnc2)c1	1.02 (inactive)
O=C(OCc1ccccc1F)c1ccc2c(c1)OCCO2	0.0701 (inactive)
COc1ccccc1-c1cc(C(=O)NCCCn2ccnc2)no1	-0.17 (inactive)
CCN1CCCC1CNc1ncnc2c1[nH]c1ccc(F)cc12 (stereo unspecified)	0.215 (inactive)
O=C(C(c1ccccc1)c1ccccc1)N1CCN(CC(O)COc2ccccc2)CC1 (stereo unspecified)	-2.34 (active)
CCCCOC(=O)Nc1nccs1	0.0324 (inactive)
CCOC(=O)c1cccc(NC(=O)CN(c2ccc(C)cc2)S(=O)(=O)c2c(C)noc2C)c1	-0.345 (inactive)
CCOc1ccccc1C1CC(c2ccccc2)Nc2nc(N)nn21 (stereo unspecified)	0.59 (inactive)
O=C1CC(Cc2ccccc2)C(=O)N1c1ccc(Cl)cn1 (stereo unspecified)	-0.406 (inactive)
Cc1cccc(N2CCN(Cc3c(C)n(C)n(-c4ccccc4)c3=O)CC2)c1C	-9.51 (active)
Cc1ccc(C)n1-c1ccncc1	-0.0105 (inactive)
Cc1n[nH]c(C)c1S(=O)(=O)N1CCCC(C(=O)NCC2COc3ccccc3O2)C1 (stereo unspecified)	0.422 (inactive)

SMILES	B-score
COCc1[nH]nc2c1C(C1C=CCCC1)C(C#N)=C(N)O2 (stereo unspecified)	0.327 (inactive)
CN(C)CCCNc1c2c(c(C#N)c3nc4ccccc4n13)CCC2	-3.92 (active)
O=C(Nc1nnc(-c2ccc(Cl)cc2)o1)c1ccccc1Br	0.257 (inactive)
CC1(C)CC(=O)C=C(NCCCNC2CCCCC2)C1	-0.705 (inactive)
c1ccc2[nH]c(-c3nc4ccccc4[nH]3)nc2c1	0.625 (inactive)
COc1ccccc1CNC(=O)C1CCN(S(C)(=O)=O)CC1	0.445 (inactive)
CC(C)OCCCNc1nc2c(c(=O)n(Cc3ccccc3F)c(=O)n2C)n1C	-0.366 (inactive)
Cc1ccccc1OCC(=O)Nc1ccc(N2CCN(C(=O)C(C)C)CC2)c(Cl)c1	-1.61 (inactive)
O=C(c1cccc(S(=O)(=O)N2CCOCC2)c1)N1CCOCC1	0.238 (inactive)
CCCN1CCN(CCCNC(=O)CN2C(=O)COc3ccccc32)CC1	0.138 (inactive)
O=S1(=O)CC(NCc2ccccc2)C(Nc2ccc(Cl)cc2)C1 (stereo unspecified)	-0.75 (inactive)
Cc1[nH]c2ccccc2c1C(=O)CSCC(=O)O	-0.627 (inactive)
Cc1cccc(NC(=O)CSc2nnc(NC(=O)CN3CCOCC3)s2)c1	-0.445 (inactive)
CCN1C(=O)c2cccc3c(N)ccc1c23	-0.102 (inactive)
O=c1/c(=C/c2ccc(CNS(=O)(=O)c3ccccc3)o2)sc2n1CCN=2	-1.07 (inactive)
Cc1nn(CC(=O)Nc2ccc3c(c2)nc(CN2CCCCC2)n3C)c(=O)c2ccccc12	-0.553 (inactive)
CCOC(=O)N1CCN(CC(=O)Nc2cc(C)nn2-c2nc3ccccc3s2)CC1	-2.41 (active)
COC(=O)c1c(NC(=O)CCN2CCOCC2)sc2c1CCCC2	0.415 (inactive)
COC(=O)c1ccc(NC(=O)CN(c2ccc(C)cc2)S(=O)(=O)c2c(C)n[nH]c2C)cc1	-1.39 (active)
CC(=O)N1C(=O)C2(Nc3ccccc3N2)c2ccccc21	-0.00551 (inactive)
COc1ccc(C2C(C#N)=C(N)Oc3cc(N)ccc32)cc1OC (stereo unspecified)	0.645 (inactive)
CC12CCC(C(=O)N(CCC#N)CCC#N)(CC1=O)C2(C)C (stereo unspecified)	0.00852 (inactive)
C=CCNC(=O)c1cc(-c2ccccc2O)on1	-0.349 (inactive)
CC[C@]1(O)CC2CN(CCc3c([nH]c4ccccc34)[C@@](C(=O)OC)(c3cc4c(cc3OC)N(C=O)[C@H]3[C@@](O)(C(=O)OC)[C@H](OC(C)=O)[C@]5(CC)C=CCN6CC[C@]43[C@@H]65)C2)C1 (stereo partly specified)	-6.81 (active)

SMILES	B-score
O=C(CSc1nc2ccccc2[nH]1)c1cccs1	0.722 (inactive)
CCOC(=O)C1CCN(C(=O)Nc2ccc(Cl)cc2)CC1	-0.00301 (inactive)
Cc1ccc(NC(=O)N2CCC(C(=O)NCc3ccc(F)cc3)CC2)cc1	0.137 (inactive)
CC(=NC1CCN(Cc2ccccc2)CC1)c1c(O)[nH]c(=O)[nH]c1=O	-1.22 (inactive)
CC(=O)N1CCN(C(=O)c2cccc(S(=O)(=O)Nc3ccc(C)cc3)c2)CC1	-0.171 (inactive)
O=C(NCCc1ccc(Cl)cc1)C1CC(=O)N(C2CCCCC2)C1 (stereo unspecified)	-0.27 (inactive)
COc1ccccc1Cc1nc(-c2ccc(C)cc2)no1	0.115 (inactive)
O=C(O)CN(Cc1ccco1)S(=O)(=O)c1ccccc1	0.346 (inactive)
N=c1c2c3c(sc2ncn1N)CCCCC3	1.08 (inactive)
CCOC(=O)c1c(NC(=O)c2ccc(Br)o2)sc2c1CCCC2	0.689 (inactive)
Cc1coc2c(O)cc3c(c12)OC1(N2CCCCC2)C(=O)NCCCC31 (stereo unspecified)	0.313 (inactive)
Cc1c(C)c2cc3c4c(oc3c(C)c2oc1=O)CCCC4	-2.52 (active)
CSCCC(Nc1nc2ccccc2s1)C(=O)O (stereo unspecified)	0.99 (inactive)
Cc1nc2ccccc2c2oc(C(=O)NCCCN3CCC(C)CC3)cc12	-6.51 (active)
CSc1nnc2c(n1)OC(c1cn(C)c3ccccc13)N(C(C)=O)c1ccccc1-2 (stereo unspecified)	-0.0695 (inactive)
C=C(C)Cn1c(N2CCCC2)nc2c1c(=O)[nH]c(=O)n2C	-2.42 (active)
Cn1c(=O)c2c(nc(OCc3cccnc3)n2Cc2ccccc2)n(C)c1=O	-0.0901 (inactive)
Cc1ccc(C)c(N2CCN(S(=O)(=O)c3ccc4c(c3)oc(=O)n4C)CC2)c1	0.182 (inactive)
Cc1ccsc1C(=O)OCC(=O)c1cc(C)n(CC2CCCO2)c1C (stereo unspecified)	-0.425 (inactive)
CC(C[N+](C)(C)C)OC(N)=O (stereo unspecified)	-15 (active)
O=C(c1ccc(S(=O)(=O)N2CCOCC2)cc1)N1CCN(c2ccccc2)CC1	-2.93 (active)
CC(=O)Oc1cc2c(C(=O)NCCN3CCOCC3)c(C)oc2c2ccccc12	-0.671 (inactive)
Cc1cccc2cc(CN(Cc3ccc4c(c3)OCO4)Cc3nnnn3C3CCCC3)c(=O)[nH]c12	-0.601 (inactive)
CCOc1ccccc1NC(=O)CCc1ccc(C)o1	0.759 (inactive)

SMILES	B-score
CCOC(=O)C1CCN(c2ncnc3c2oc2ccc(Br)cc23)CC1	1.09 (inactive)
CC1CN(Cc2nc3c(c(=O)n(C)c(=O)n3C)n2Cc2cccc(Cl)c2)CC(C)O1 (stereo unspecified)	1.23 (inactive)
Cc1cc(C)c2nc(SCCC#N)nc(C)c2c1	-0.0173 (inactive)
CN(C)CCOC(=O)C(c1ccccc1)C1(O)CCCC1 (stereo unspecified)	-11.9 (active)
CCS(=O)(=O)n1nc(-c2ccc(OC)cc2)nc1SC	0.364 (inactive)
CN1CCN(CC(=O)Nc2sc3c(c2C#N)CCC(C(C)(C)C)C3)CC1 (stereo unspecified)	-2.38 (active)
CCn1c(SCC(=O)Nc2cc(C)ccc2C)nnc1-c1cnccn1	0.583 (inactive)
COc1ccc(N2CCN(CCNC(=O)CCN3C(=O)COc4ccccc43)CC2)cc1	1.04 (inactive)
CCOC(=O)c1[nH]c2ccc(OC)cc2c1NC(=O)N1CCOCC1	0.577 (inactive)
CCSc1nc(=S)n(CC)c(C)c1C(C)=O	-0.669 (inactive)
CCOC(=O)C1CCN(C(=O)C2CCN(S(=O)(=O)c3c(C)noc3C)CC2)CC1	0.0324 (inactive)
CCOc1ccc(-c2nnc(-c3ccco3)o2)cc1	0.158 (inactive)
COC(=O)C1=CN(C)C=C(C(=O)OC)C1c1ccc(Cl)cc1Cl	1.15 (inactive)
CCN(CCCCOC(=O)c1ccc(OC)c(OC)c1)C(C)Cc1ccc(OC)cc1 (stereo unspecified)	-14.7 (active)
O=C(CSc1nnc(-c2cccs2)n1Cc1ccco1)c1ccc2c(c1)OCO2	0.219 (inactive)
CC(C)(C)OC(=O)c1c(N)n(CCCN2CCCC2=O)c2nc3ccccc3nc12	-1.12 (inactive)
O=C(NCCCNC(=O)NC1CCCCC1)NC1CCCCC1	0.589 (inactive)
COc1cc(C(=O)Nc2oc(-c3ccccc3)c(-c3ccccc3)c2C#N)cc(OC)c1OC	-0.934 (inactive)
CCn1c(=O)cc(OCC(=O)NCCCN2CCN(c3cccc(Cl)c3)CC2)c2ccccc21	-2.45 (active)
COc1ccccc1N1CCN(C(=O)c2cn(-c3ccccc3)nc2-c2cccnc2)CC1	1.85 (active)
COc1cc(Cl)c(C)cc1NC(=O)CSc1nnc(-c2cccnc2)n1Cc1ccco1	1.15 (inactive)
COc1cc(Cl)c(C)cc1NC(=O)CSc1nnc(-c2ccco2)n1CC(C)C	-3.28 (active)
Cn1c(=NC(=O)c2ccco2)sc2cccc(F)c21	0.839 (inactive)
O=C1NC(Nc2nc3ccccc3s2)(C(F)(F)F)C(=O)N1C1CCCCC1 (stereo unspecified)	-3.66 (active)
